Compound activity from PubChem.
eIF4E-4G inh: blocks eIF4E binding to eIF4G | TR-FRET eIF4E-eIF4GI(517-606) binding, 2 h | inhibition, % at 21.7 µM | actives 0.37% (n = 220,000) | AID 782
NCF1 inh: inhibitors of human p47phox binding; p47phox/p22phox peptide binding, fluorescence polarization, 2 h; inhibition, % at 24.7 µM; actives 0.53% (n = 220,000); AID 1274; P14598
Target sequence (P14598 whole entry, looked up): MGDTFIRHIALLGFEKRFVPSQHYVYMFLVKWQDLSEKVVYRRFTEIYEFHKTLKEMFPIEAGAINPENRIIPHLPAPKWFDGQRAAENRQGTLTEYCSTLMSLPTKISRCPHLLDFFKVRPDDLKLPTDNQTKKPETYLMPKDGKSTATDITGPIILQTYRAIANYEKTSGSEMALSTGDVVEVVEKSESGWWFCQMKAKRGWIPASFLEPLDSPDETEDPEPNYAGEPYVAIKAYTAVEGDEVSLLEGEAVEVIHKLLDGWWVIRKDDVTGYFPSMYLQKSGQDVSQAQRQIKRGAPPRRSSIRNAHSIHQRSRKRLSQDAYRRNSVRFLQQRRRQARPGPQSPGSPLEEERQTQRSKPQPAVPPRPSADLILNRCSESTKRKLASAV
14-3-3 Bad PPI: disrupts binding of bovine 14-3-3 zeta to phospho-Bad peptide. P63103. TR-FRET 14-3-3zeta/Dy647-pBad peptide displacement, 1 h. inhibition, % at 21.7 µM. actives 0.71% (n = 220,000);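 active = inhibition above about 70%, limit read from the data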
Target sequence (P63103 whole entry, looked up): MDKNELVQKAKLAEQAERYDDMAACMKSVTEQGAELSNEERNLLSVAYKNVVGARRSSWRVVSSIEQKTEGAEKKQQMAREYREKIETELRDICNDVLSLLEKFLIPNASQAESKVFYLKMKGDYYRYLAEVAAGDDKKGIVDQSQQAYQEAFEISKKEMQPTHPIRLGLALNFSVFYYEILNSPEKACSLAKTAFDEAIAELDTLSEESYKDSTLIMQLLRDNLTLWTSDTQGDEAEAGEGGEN
Bim-Mcl-1: human Bim-Mcl-1 interaction inhibition | actives 0.1% (n = 190,000) | Q07820 | inhibition, % at 10 µM | Bead-based flow cytometry, Bim peptide-Mcl-1 binding; in the data active = inhibition above about 40%
Mcl1-Bid inh: Mcl-1/Bid interaction inhibition. TR-FRET Mcl-1/Bid-Dy647 peptide binding, 1536-well. Q07820. actives 0.97% (n = 220,000). inhibition, % at 21.7 µM. AID 1021;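 active = compounds that cut the binding signal by more than half at the single screening dose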;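 note: His-tagged Mcl-1 with europium anti-His antibody binding Bid BH3 peptide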
Mcl1 Noxa PPI: disrupts binding of human Mcl-1 to Noxa peptide | Q07820 | TR-FRET Mcl-1/Noxa peptide binding, 2 h | inhibition, % at 21.7 µM | actives 1.5% (n = 220,000) | AID 1022;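 active = compounds that cut the protein-peptide binding signal by more than 50% relative to plate controls in a single-dose test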;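 note: His-tagged Mcl-1 with rhodamine Noxa BH3 peptide and terbium anti-His antibody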
Each line names hits and unclear results; the compound was inactive in the other large screens; [ ] = dose if it differs, or a comment. Sampled rows, rich in hits. Any-hit rate of the full collection: about 3.3%.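 Rule for the calls, unless noted: active = inhibition above about 30% (limit read from the data); inactive = the rest.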

O=C1ON=C(c2cccc([N+](=O)[O-])c2)/C1=C/c1ccc(O)cc1	Mcl1 Noxa PPI 66.1
c1ccc(Oc2cccc(OCCn3cncn3)c2)cc1	Mcl1-Bid inh 59
CN1CCN/C1=C(/C(Cl)=C(Cl)Cl)[N+](=O)[O-]	none
CN1c2ccsc2C(O)=C(C(=S)Nc2ccc(F)c(Cl)c2)S1(=O)=O	Mcl1-Bid inh 54.0
Cc1nc(NC(=O)c2ccccc2)sc1-c1csc(Nc2cccc(F)c2)n1	14-3-3 Bad PPI 71, Mcl1 Noxa PPI 56
CC(NC(=S)Nc1ccc(Cl)cc1)C(c1ccccc1)N1CCOCC1 (centres undefined)	14-3-3 Bad PPI 70.9
O=C(c1ccc2ccccc2c1)C1CCCN(C(=O)c2noc3c2CCCC3)C1 (centres undefined)	none
Cc1occc1C(=O)NNC(=O)NC12CC3CC(CC(C3)C1)C2	NCF1 inh 35.6
COc1ccc(N2CSC3=C(C#N)C(c4cc(OC)ccc4OC)CC(=O)N3C2)c(OC)c1 (centres undefined)	none
COc1ccc(C(=O)NNC(=O)CSc2nnc(C)n2CC2CCCO2)cc1 (centres undefined)	none
CCCC(=O)Nc1c(-c2ccccc2)c(=O)c(C)nn1-c1ccc(C)cc1	none (no result: Bim-Mcl-1)
COc1cccc(OC)c1C(=O)NC(=S)Nc1ccc2c(c1)OCCO2	none
COc1ccc(-n2c(O)c(C=Nc3ccccc3)c3ccccc3c2=O)cc1	none
CCOc1ccc(Nc2ncnc3c2cnn3Cc2ccccc2)cc1	14-3-3 Bad PPI 80
CCN(CC)S(=O)(=O)c1ccc2c(c1)nc(CCC(=O)Nc1ccc3c(c1)OCO3)n2CC	none
S=C(Nc1ccccc1Cl)N(Cc1cccnc1)Cc1ccco1	none
CN(C)c1ccc(C(=O)/C=C/c2ccc(Br)cc2)cc1	Bim-Mcl-1 82
Cc1c(-c2ccnc3cc(C(=O)O)nn23)cnn1C	none
C=CCn1c(O)c(C2=c3ccccc3=NC2=O)s/c1=N/c1nccs1	Mcl1-Bid inh 55.7
ONC(=Nc1cccc(C(F)(F)F)c1)c1cccnc1	none (no result: Bim-Mcl-1)
COc1cccc(/C=N/NC(=O)c2ccc3nc[nH]c3c2)c1O	none (no result: Bim-Mcl-1)
CCCCOc1ccc(Nc2cc(Cl)ccc2C(=O)O)cn1	none (no result: Bim-Mcl-1)
Cc1ccc(C(=O)O)cc1-c1ccc(C=C2C(=O)c3ccccc3C2=O)o1	Mcl1 Noxa PPI 56.8
CCCCC1C(=O)N(c2ccccc2)N(c2ccccc2)C1=O	Mcl1-Bid inh 56
C=C(C)c1cccc(C(C)(C)NC(=O)N2CCCC(C)C2)c1 (centres undefined)	none
CCOc1ccc2cc(/C=C/C(=O)c3ccco3)c(Cl)nc2c1	Mcl1-Bid inh 59.0
CCCNS(=O)(=O)c1ccc2c(c1)n(C)c(=O)n2C	14-3-3 Bad PPI 84
COc1ccc2nc(N3C(=O)/C(=C/c4ccccc4)NC3=S)sc2c1	Mcl1 Noxa PPI 64
Cc1ccnc(NC(=O)Cc2ccc(F)cc2)n1	eIF4E-4G inh 85.0 (no result: Bim-Mcl-1)
O=c1[nH]c2c(s1)C(c1ccc(O)cc1)C1C3CCC(C3)C1S2 (centres undefined)	Mcl1 Noxa PPI 54
CCOc1ccc(-n2nc3c(=S)[nH]nc(C)c3c2C)cc1	none
O=C1CN(C(=O)COc2ccc(F)cc2Br)c2ccccc2N1	none
CC(=O)Nc1c(-c2ccccc2)nc2ncccn12	eIF4E-4G inh 33
O=C(NC(=S)NCc1ccccc1)c1ccccc1[N+](=O)[O-]	none
Cc1sc2nc(CSCC(=O)Nc3ccccc3C#N)[nH]c(=O)c2c1C	none
N#CCCN(Cc1cccnc1)C(=S)Nc1ccccc1Cl	NCF1 inh 37
COc1ccccc1C(=O)C1CCCN(C(=O)c2cc(CC(C)C)nc(C)n2)C1 (centres undefined)	none
COc1cccc(NC(=O)c2cc(-c3ccncc3)nc3c(C)cc(C)cc23)c1	none
CCOc1ccc(C(=O)NN2C(=O)C3C4C=CC(O4)C3C2=O)cc1 (centres undefined)	none
O=C(O)CC(CCc1ccccc1)OC1OC(CO)C(O)C(O)C1O (centres undefined)	Mcl1 Noxa PPI 92 (no result: Bim-Mcl-1)
CCCCCNc1nc2sc3c(c2c(=O)n1-c1cccc(Cl)c1)CCN(C)C3	none (no result: Bim-Mcl-1)
Cc1c(CCO)c(=O)n(-c2ccccc2)n1S(=O)(=O)c1ccc(Cl)cc1	none
C#CC(C)OC(=O)Nc1cnccc1C(F)(F)F (centres undefined)	none (no result: Bim-Mcl-1)
Nc1nc(COc2ccc3ccccc3c2)cs1	none
CC(=O)Nc1ccc(-c2csc(N/N=C\c3ccncc3)n2)cc1	Mcl1 Noxa PPI 51 (no result: Bim-Mcl-1)
COc1ccc2c(Cl)c(C(=O)N/N=C/c3ccc4c(c3)OCO4)sc2c1	14-3-3 Bad PPI 73[fluorescence artefact?]
COc1ccccc1NC(=O)CSc1ccc2nnc(-c3ccncc3)n2n1	none
O=C(O)CCC(=O)NNc1nc2ccccc2nc1-c1ccccc1	none
CCOC(=O)C1CCN(c2nc(C)nc3c2oc2ccccc23)CC1	none
CC1(C)C(=O)Nc2ccccc2N1C(=O)COC(=O)C1CCCCC1	NCF1 inh 31.9
CN(/N=C\c1ccc(O)c(O)c1)c1nc(-c2ccccc2)cc(-c2ccccc2)n1	Mcl1 Noxa PPI 72
CCOc1ccc(CN2C(=O)CC(=O)N(S(=O)(=O)c3ccc(OCC)cc3)C2=O)cc1	none (no result: Bim-Mcl-1)
Cc1ccc(S(=O)(=O)N(C)C)cc1NC(=O)COC(=O)c1ccc2c(c1)NC(=O)CS2	none (no result: Bim-Mcl-1)
COc1ccc(C2CC(c3ccccc3)Nc3nc(N)nn32)cc1 (centres undefined)	Mcl1-Bid inh 71
Cc1ccc([N+](=O)[O-])cc1-c1ccc(/C=C(\C#N)c2[nH]nc(N)c2C#N)o1	NCF1 inh 38, 14-3-3 Bad PPI 72[fluorescence artefact?], Mcl1-Bid inh 79, Mcl1 Noxa PPI 68
Cc1cc(Sc2nc(NC(C)C)nc(NC(C)C)n2)nc(Cl)n1	none
CCN(CC)S(=O)(=O)c1ccc(C(=O)N(c2ccccc2)C2C=CS(=O)(=O)C2)cc1 (centres undefined)	none
COc1cc(/C=C2\SC(c3ccc(C)cc3)=NC2=O)cc(OC)c1OC	none (no result: Mcl1 Noxa PPI)
O=C(C(c1ccccc1)c1ccccc1)N1CCOCC1	none
O=C(Nc1nnc(-c2ccccc2F)s1)c1cccnc1	NCF1 inh 73
CO/N=C/c1ccc(OC)c(Oc2nc(OC)cc(OC)n2)c1	none
Cc1occc1-c1nnc(-c2cc([N+](=O)[O-])cc([N+](=O)[O-])c2)o1	none
Cc1ccccc1C(=O)Nc1ccc(C(=O)N/N=C/c2ccc(O)c(Br)c2)cc1	Mcl1 Noxa PPI 57.7
CC1CN(c2ccc(Oc3ccccc3)cc2)c2nc3c(c(=O)n(CC(N)=O)c(=O)n3C)n2C1 (centres undefined)	eIF4E-4G inh 95 (no result: Bim-Mcl-1)
COc1ccccc1N1CCN(S(=O)(=O)c2ccccc2)CC1	none
CC(=O)Nc1cccc(OCC(=O)Nc2sccc2C(N)=O)c1	Mcl1 Noxa PPI 52 (no result: Bim-Mcl-1)
